Active and inactive are the calls of the source. No rule for the calls is given here.
What follows are compounds tested against Pantothenate synthetase (Mycobacterium tuberculosis (strain ATCC 25618 / H37Rv)) (UniProt P9WIL5) (assay: Recombinant Mtb pantothenate synthetase (PanC) inhibitors, coupled enzyme, confirmatory (AID 375;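 also: 0% = full reaction with vehicle and 100% = no enzyme background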)). Conditions: coupled enzyme assay; at 10 µM, active compounds read high.
Pantothenate synthetase (Mycobacterium tuberculosis (strain ATCC 25618 / H37Rv)), sequence (P9WIL5 whole entry, looked up): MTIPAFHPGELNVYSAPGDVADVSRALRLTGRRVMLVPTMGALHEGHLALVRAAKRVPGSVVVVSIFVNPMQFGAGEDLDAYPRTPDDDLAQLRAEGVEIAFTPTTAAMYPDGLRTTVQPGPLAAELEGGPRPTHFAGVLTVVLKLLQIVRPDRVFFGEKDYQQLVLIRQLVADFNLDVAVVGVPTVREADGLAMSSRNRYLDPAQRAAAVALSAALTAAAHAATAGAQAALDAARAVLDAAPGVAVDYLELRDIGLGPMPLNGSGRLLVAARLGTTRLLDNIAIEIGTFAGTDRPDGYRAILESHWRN

| Compound | inhibition |
| --- | --- |
| CCC(=O)N(Cc1cc2c(C)ccc(C)c2[nH]c1=O)C1CCCCC1 | 0% (inactive) |
| Cc1oc2cc(O)ccc2c(=O)c1-c1cnn(-c2ccccc2)c1 | 5% (inactive) |
| COc1ccc(NC(=O)CSc2nc3c(c(=O)n2-c2ccc(F)cc2)SCC3)cc1 | 0% (inactive) |
| CCCN(CCC)S(=O)(=O)c1ccc(C(=O)Nc2nnc(-c3cccc(OC)c3)o2)cc1 | 6% (inactive) |
| COc1ccccc1CNC(=O)C(C)NS(=O)(=O)c1ccccc1 (stereo not given) | 3% (inactive) |
| CCN(CC)C(=O)Cn1ncc2c1-c1ccccc1OC2 | 0% (inactive) |
| COc1cccc(OCCOCCN(C)CCO)c1 | 2% (inactive) |
| Cc1[nH]nc2c1C1(CCN(C(=O)c3ccccc3)CC1)C(C#N)=C(N)O2 | 0% (inactive) |
| COc1cc(C(=O)N2CCC(NC(=O)C(Cc3ccc(C)cc3)NC(C)=O)CC2)cc(OC)c1OC (stereo not given) | 3% (inactive) |
| CC1=C(C(=O)NCc2ccccc2)C(c2ccccc2OCC(N)=O)NC(=O)N1 (stereo not given) | 0% (inactive) |
| O=S(=O)(c1ccc(N2CCN(c3ccc(F)cc3)CC2)cc1)N1CCCC1 | 0% (inactive) |
| COC(=O)c1c(N)n(-c2cc(OC)cc(OC)c2)c2nc3ccccc3nc12 | 1% (inactive) |
| CC(C)(C#N)Nn1cnnc1 | 0% (inactive) |
| COc1cc(C2c3c(oc4c(C)cc(C)cc4c3=O)C(=O)N2Cc2cccnc2)ccc1O (stereo not given) | 0% (inactive) |
| CCN(CC)CCCN1C(=O)C(=O)/C(=C(/O)c2ccccc2)C1c1ccccn1 (stereo not given) | 0% (inactive) |
| CN(Cc1ccccc1)Cc1nc2c(c(=O)n(C)c(=O)n2C)n1Cc1ccc(Cl)cc1 | 0% (inactive) |
| Cc1csc(NC(=O)c2sc3nc(-c4cccs4)ccc3c2N)n1 | 5% (inactive) |
| CCCCNc1cc(C)oc(=O)c1C(C)=O | 4% (inactive) |
| COc1ccc(C(N)=O)cc1N | 0% (inactive) |
| COc1ccc(NC(=O)CSc2c(C)nn(-c3nnc(C)c(=O)[nH]3)c2C)cc1 | 0% (inactive) |

| Compound | inhibition |
| --- | --- |
| Cc1nc(C)c2c(c1C(F)(F)F)-c1ccccc1C2(F)F | 0% (inactive) |
| O=C(NC1CCCC1)C(c1cccs1)N(Cc1ccco1)C(=O)Cn1nnc(-c2cccs2)n1 (stereo not given) | 0% (inactive) |
| CSc1nnc(-c2ccc(NC(=O)CCc3ccccc3)cc2)n1C | 0% (inactive) |
| FC(F)Sc1nnc(-c2cccs2)n1-c1ccccc1 | 0% (inactive) |
| N[C@@H](Cc1cc(I)c(Oc2ccc(O)c(I)c2)c(I)c1)C(=O)O | 0% (inactive) |
| CC(=O)Nc1ccc(Oc2ccc3nc(C)[nH]c3c2)cc1 | 0% (inactive) |
| C=CCOc1ccc(/C=N/n2cncn2)cc1OC | 0% (inactive) |
| O=C(NCCCN1CCOCC1)c1ccc(CS(=O)(=O)c2c(Cl)cccc2Cl)o1 | 0% (inactive) |
| CCn1cc(C2=NOC(C(=O)Nc3cc(C)nn3-c3ccccc3)C2)c(C)n1 (stereo not given) | 0% (inactive) |
| Cc1cc(-c2ccccc2)c2c3c(cn2n1)c(=O)n(C)c(=O)n3C | 0% (inactive) |
| CCC(=O)OC1(C#CCOc2ccc(OC)cc2)CCN(C)CC1 | 0% (inactive) |
| Cc1cc(N2CCN(C3CCCC3)CC2)n2c(nc3ccccc32)c1C#N | 0% (inactive) |
| C=CCn1c(SCC(=O)c2ccc(OC)cc2)nnc1C(C)NC(=O)c1cccs1 (stereo not given) | 0% (inactive) |
| O=C(Cn1nnc(-c2cccc(C(F)(F)F)c2)n1)NC(=O)NCc1ccco1 | 0% (inactive) |
| COc1ccc(-n2nnnc2SCC(=O)N2CCOCC2)cc1 | 3% (inactive) |
| O=C(O)c1cc2c(s1)CCCC2 | 0% (inactive) |
| NC(=O)c1c(NC(=O)Cc2cccs2)sc2c1CCC2 | 0% (inactive) |
| O=S(=O)(c1ccc(-c2csc(-c3cccnc3)n2)cc1)N1CCCCC1 | 5% (inactive) |
| COc1cccc(Cn2c(OCC3CCCO3)nc3c2c(=O)n(C)c(=O)n3C)c1 (stereo not given) | 3% (inactive) |
| Cc1cc(=O)oc(C)c1C(=O)O | 0% (inactive) |
